MazF activator = activators of E. coli MazEF toxin-antitoxin RNase; activation, % at 20 µM; 350,000 compounds, 0.32% hits; P0AE70; FAM/BHQ RNA-DNA oligo cleavage fluorescence, 5 h; AID 504720; in the data active = activation above about 50%
Target sequence (P0AE70 whole entry, looked up): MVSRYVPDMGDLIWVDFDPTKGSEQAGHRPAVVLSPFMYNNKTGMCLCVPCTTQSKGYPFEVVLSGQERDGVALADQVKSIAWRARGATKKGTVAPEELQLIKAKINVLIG
PriA SSB inh = blocks PriA binding to SSB C-terminal tail | AlphaScreen SSBct-PriA binding, biotinylated peptide | inhibition, % at 33 µM | 430,000 compounds, 0.6% hits; in the data active = inhibition mostly above about 37%, no sharp cut-off; inactive = mostly below about 20%
BoNT-F LC inh = blocks Botulinum neurotoxin F light chain protease | Multiplex microsphere protease cleavage assay, flow cytometry | AID 588497 | 360,000 compounds, 0.22% hits | inhibition, % at 10 µM; in the data active = inhibition above about 35%, passing the limit was not always enough; inconclusive = no clear call, values can overlap the other calls
Anthrax LF prot = blocks Bacillus anthracis lethal factor protease; P15917; multiplex microsphere protease cleavage assay, LF; inhibition, % at 10 µM; 360,000 compounds, 0.12% hits; AID 588501
BoNT A protease = inhibitors of Botulinum neurotoxin A light chain protease | 360,000 compounds, 0.17% hits | inhibition, % at 10 µM | multiplex microsphere protease substrate cleavage, flow cytometry
Autofluor counter = compound fluorescence in toxin protease inhibitor counterscreen. fluorescence intensity (no concentration beside the values). compound autofluorescence counterscreen, microsphere flow cytometry; active compounds read high. 360,000 compounds, 3.1% hits; in the data active = fluorescence intensity above about 16000; inconclusive = no clear call, values can overlap the other calls
A number is an active result. Most compounds without a hit are left out; they make up all but 3.3% or so of the library. Cut-off read from the data, not from the text of the source, unless noted: active = inhibition above about 30%; inconclusive = no clear call, values can overlap the other calls; inactive = below that.

Cc1ccc(NC(=O)COc2ccc(Br)cc2CO)cc1 was read as MazF activator inactive, PriA SSB inh inactive, BoNT-F LC inh inactive, Anthrax LF prot inactive, BoNT A protease inactive and Autofluor counter 22055.
Cc1noc(C)c1C(=O)N1CCCc2ccccc21 was read as MazF activator inactive, PriA SSB inh inactive, BoNT-F LC inh inactive, Anthrax LF prot inactive, BoNT A protease inactive and Autofluor counter inactive.
For COc1ccc(-c2nnc(SCC(=O)Nc3ccc(C)cc3)n2C)cc1 the results were MazF activator inactive, PriA SSB inh inactive, BoNT-F LC inh inactive, Anthrax LF prot inactive, BoNT A protease inactive and Autofluor counter inactive.
`CNc1nc(-c2ccccc2)nnc1C(F)(F)F` gave MazF activator inactive, PriA SSB inh inactive, BoNT-F LC inh inactive, Anthrax LF prot inactive, BoNT A protease inconclusive and Autofluor counter 22123.
`O=c1[nH]c(-c2ccccn2)nc2ccccc12` gave MazF activator inactive, PriA SSB inh 42, BoNT-F LC inh inactive, Anthrax LF prot inactive, BoNT A protease inactive and Autofluor counter inactive.
`CC(C)OCCCNC(=O)c1ccncc1` gave MazF activator inactive, PriA SSB inh inactive, BoNT-F LC inh inactive, Anthrax LF prot inactive, BoNT A protease inactive and Autofluor counter 18964.
Screening O=C(Cn1ncccc1=O)N1C2CCC1CC(S(=O)(=O)c1ccccc1)C2 (centres undefined) returned PriA SSB inh 88.
For CCn1c(SCC(=O)Nc2ccc(C)cc2)nnc1-c1ccccn1 the results were MazF activator inactive, PriA SSB inh inactive, BoNT-F LC inh inactive, Anthrax LF prot inactive, BoNT A protease inactive and Autofluor counter inactive.
For CCOc1cc(C2C(C(=O)N3CCCCC3)=C(C)NC3=C2C(=O)CC(C)(C)C3)ccc1O (centres undefined) the results were MazF activator inactive, PriA SSB inh inactive, BoNT-F LC inh inactive, Anthrax LF prot inactive, BoNT A protease inactive and Autofluor counter 23188.
Screening COc1cc(C(=O)NCC(F)(F)F)ncn1 returned PriA SSB inh inactive.
For O=C(NCC1CCC(c2nc3ccccc3[nH]2)CC1)C1CC1 (centres undefined) the results were PriA SSB inh inactive.
`COc1ccc(-c2cc(COC(=O)c3ccco3)no2)cc1` gave PriA SSB inh inactive.
For CCn1c(SCC(=O)Nc2nc(-c3ccccc3)cs2)nc2c1c(=O)n(C)c(=O)n2C the results were MazF activator inactive, PriA SSB inh inactive, BoNT-F LC inh inactive, Anthrax LF prot inactive, BoNT A protease inactive and Autofluor counter inactive.
Screening O=S(=O)(Nc1cnn([C@H]2CCOC2)c1)c1ccc2c(c1)CCCC2 returned PriA SSB inh inactive.
For COCCN(C(=O)COC(=O)c1cc(C)n(-c2ccccc2)c1C)c1c(N)n(Cc2ccccc2)c(=O)[nH]c1=O the results were MazF activator inactive, PriA SSB inh inactive, BoNT-F LC inh inactive, Anthrax LF prot inconclusive, BoNT A protease 60 and Autofluor counter inactive.
`CCc1ccc(C(=O)N2CCCC2)s1` gave MazF activator inactive, PriA SSB inh inactive, BoNT-F LC inh inactive, Anthrax LF prot inactive, BoNT A protease inconclusive and Autofluor counter 16597.
Screening Cc1cc(C)cc(NS(=O)(=O)CC23CCC(CC2=O)C3(C)C)c1 (centres undefined) returned PriA SSB inh inactive.
CCC(=O)N1CCCc2ccc(NS(=O)(=O)c3ccc(OC)c(Cl)c3)cc21 was read as PriA SSB inh inactive.
`CCN(CC)C(=O)c1sc(NC(=O)c2ccncc2)c(C(=O)OC)c1C` gave MazF activator inactive, PriA SSB inh 65, BoNT-F LC inh inactive, Anthrax LF prot inactive, BoNT A protease inactive and Autofluor counter inactive.
For CC(C)COCc1ccc(O)c2ncccc12 the results were MazF activator inactive, PriA SSB inh 84.3, BoNT-F LC inh inactive, Anthrax LF prot inactive, BoNT A protease inactive and Autofluor counter inactive.
For COc1ccc(Cn2nnnc2C(c2cc3cc(C)ccc3[nH]c2=O)N2CCN(C)CC2)cc1 (centres undefined) the results were MazF activator inactive, PriA SSB inh inactive, BoNT-F LC inh inactive, Anthrax LF prot inactive, BoNT A protease inactive and Autofluor counter inactive.
`Clc1ccc(-c2noc(CCCOc3ccccc3)n2)cc1` gave MazF activator inactive, PriA SSB inh inactive, BoNT-F LC inh inactive, Anthrax LF prot inactive, BoNT A protease inactive and Autofluor counter inactive.
`O=C(C1CCC(=O)N1Cc1ccc(F)cc1)N1CCC2(CC1)OCCO2` (centres undefined) gave MazF activator inactive, PriA SSB inh inactive, BoNT-F LC inh inactive, Anthrax LF prot inactive, BoNT A protease inactive and Autofluor counter inactive.
CCN(CC)c1ccc(C=Nc2ccc(C)cc2C)c(O)c1 was read as MazF activator inactive, PriA SSB inh inactive, BoNT-F LC inh inactive, Anthrax LF prot inactive, BoNT A protease 37 and Autofluor counter inactive.
